# Measurements reported in PubChem BioAssay (Tox21).
# Inconclusive results are not listed. Where a call stands in place of a potency, no number is given. Calls of active or inactive are those of the source. Unless noted, calls follow the shape of the dose curve; as a rule, active = well fitted curve in the direction sought with a large enough effect in the repeat runs; inconclusive = weak or mixed curves; inactive = no such curve, though single readings can be large; an effect the other way counts as inactive or inconclusive.
# Tested on: not listed separately
# Assay: qHTS assay to identify small molecule agonists of the androgen receptor (AR) signaling pathway in the presence of an antagonist - cell viability counter screen (AID 1259379);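 also: MDA-kb2 human breast cancer cells carrying an MMTV luciferase reporter; nearly all actives have a fitted effect of over 25% in size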
# Settings: MDA-kb2 viability, CellTiter-Fluor, 16 h; series mostly up to 92.4 µM
# Summary of the method: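 MDA-kb2 cells (MMTV-luciferase, AR/GR), 3,000/well, 5 h attachment, then 3.0 µM nilutamide (final) and compounds at 15 concentrations. Viability by CellTiter-Fluor fluorescence after 16 h at 37 °C, 0% CO2, in the reporter wells.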
row,SMILES,Potency
1,CN(C)CCN(C)C,inactive
2,COc1cc(CC(C)N)cc(OC)c1OC (stereo not drawn),inactive
3,COc1cc(CCN)cc(OC)c1OC,inactive
4,Oc1ccc2c3c1O[C@H]1[C@@H](O)C=C[C@H]4[C@@H](C2)NCC[C@@]341,inactive
5,CC(C)NCC(O)c1ccc([N+](=O)[O-])cc1 (stereo not drawn),inactive
6,O=C(O)C(F)(F)C(F)(F)C(F)(F)C(F)(F)C(F)(F)C(F)(F)F,inactive
7,NC1(c2ccccc2)CCCCC1,inactive
8,Cc1ccc(S(=O)(=O)N[C@@H](CCCCN)C(=O)CCl)cc1,inactive
9,Oc1ccc(Cc2ccc(O)cc2)cc1,inactive
10,CC#Cc1cc(C)nc(Nc2ccccc2)n1,inactive
11,CCOC(=O)Nc1cccc(OC(=O)Nc2ccccc2)c1,inactive
12,CCOC(=O)C(SP(=S)(OC)OC)c1ccccc1 (stereo not drawn),inactive
13,CCC1(CC)C(=O)C=CNC1=O,inactive
14,CC1N=C(N)OC1c1ccccc1 (stereo not drawn),inactive
15,O=C(Cl)/C=C/C(=O)Cl,inactive
16,C[C@H](N)C(=O)c1ccccc1,inactive

# Tested on: not listed separately
# Assay: qHTS assay to identify small molecule agonists of the estrogen receptor beta (ER-beta) signaling pathway - cell viability counter screen (AID 1259380); also: nearly all actives have a fitted effect of over 30% in size
# Settings: ER-beta-bla HEK293T viability, CellTiter-Glo luminescence, 16 h; series mostly up to 92.4 µM
# Summary of the method: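 ER-beta-UAS-bla HEK293T cells in medium with 2% charcoal-stripped FBS, pre-incubated 6 hr, then treated 16 hr at 37C. Cytotoxicity read in the same wells by CellTiter-Glo luminescence after 30 min at room temperature.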
row,SMILES,Potency
1,BrCCc1ccccc1,inactive
2,CN(C)CCN(C)C,inactive
3,COc1cc(CC(C)N)cc(OC)c1OC (stereo not drawn),inactive
4,COC(=O)c1ccc(CBr)cc1,inactive
5,Oc1ccc2c3c1O[C@H]1[C@@H](O)C=C[C@H]4[C@@H](C2)NCC[C@@]341,inactive
6,NC1(c2ccccc2)CCCCC1,inactive
7,COc1ccc(CN2CCNCC2)c(OC)c1OC,inactive
8,CC(C)(C)C(=O)Cl,inactive
9,C#CC(C)(C)O,inactive
10,C=C(Cl)CCl,inactive
11,Oc1ccc(Cc2ccc(O)cc2)cc1,inactive
12,O=C(O)CBr,inactive
13,CCOC(=O)Nc1cccc(OC(=O)Nc2ccccc2)c1,inactive
14,CCCC(C)(COC(N)=O)COC(N)=O,inactive
15,CCOC(=O)C(SP(=S)(OC)OC)c1ccccc1 (stereo not drawn),inactive
16,C=C1C[C@@H]2[C@H](CC[C@]3(C)C(=O)CC[C@@H]23)[C@@]2(C)C=CC(=O)C=C12,inactive
17,CC(Cc1ccccc1)NCCn1cnc2c1c(=O)n(C)c(=O)n2C (stereo not drawn),inactive
18,COc1ccc2c(C(=O)c3ccc(Cl)cc3)c(C)n(CC(=O)O)c2c1,inactive
19,O=C/C=C/c1ccco1,inactive
20,O=C(Cl)/C=C/C(=O)Cl,inactive
21,C[C@H](N)C(=O)c1ccccc1,inactive

# Tested on: not listed separately
# Assay: qHTS assay to identify small molecule antagonists of the estrogen receptor beta (ER-beta) signaling pathway - cell viability counter screen (AID 1259382);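 also: HEK293T cells carrying ER-beta-UAS-bla reporter stimulated with estradiol; nearly all actives have a fitted effect of over 55% in size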
# Settings: ER-beta-UAS-bla HEK293T viability, CellTiter-Glo luminescence, 16 h; series mostly up to 92.4 µM
# Summary of the method: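 ER-beta-UAS-bla HEK293T cells in 2% charcoal-stripped FBS medium, treated with compound plus 1 nM 17-beta-estradiol for 16 h at 37C. Viability read by CellTiter-Glo luminescence after 30 min at room temperature in the same wells.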
row,SMILES,Potency
1,COC(=O)c1ccccc1CS(=O)(=O)NC(=O)Nc1nc(OC)cc(OC)n1,inactive
2,BrCCc1ccccc1,inactive
3,CN(C)CCN(C)C,inactive
4,COc1cc(CC(C)N)cc(OC)c1OC (stereo not drawn),inactive
5,ClC(Cl)(Cl)Cl,inactive
6,COC(=O)c1ccc(CBr)cc1,inactive
7,COc1cc(CCN)cc(OC)c1OC,inactive
8,Oc1ccc2c3c1O[C@H]1[C@@H](O)C=C[C@H]4[C@@H](C2)NCC[C@@]341,inactive
9,O=C(Cl)CCl,inactive
10,CC(C)NCC(O)c1ccc([N+](=O)[O-])cc1 (stereo not drawn),inactive
11,CCOP(=S)(OCC)Oc1ccc(Cl)cc1Cl,inactive
12,NC1(c2ccccc2)CCCCC1,inactive
13,COc1ccc(CN2CCNCC2)c(OC)c1OC,inactive
14,CC(C)(C)C(=O)Cl,inactive
15,Cc1ccc(S(=O)(=O)N[C@@H](CCCCN)C(=O)CCl)cc1,inactive
16,C#CC(C)(C)O,inactive

row,SMILES,Potency
1,C=C(Cl)CCl,inactive
2,Oc1ccc(Cc2ccc(O)cc2)cc1,inactive
3,O=C(O)CBr,inactive
4,CC#Cc1cc(C)nc(Nc2ccccc2)n1,inactive
5,CCOC(=O)Nc1cccc(OC(=O)Nc2ccccc2)c1,inactive
6,COC1=CC(=O)O[C@@H](/C=C/c2ccccc2)C1,inactive
7,CCCC(C)(COC(N)=O)COC(N)=O,inactive
8,CCOC(=O)C(SP(=S)(OC)OC)c1ccccc1 (stereo not drawn),inactive
9,C=C1C[C@@H]2[C@H](CC[C@]3(C)C(=O)CC[C@@H]23)[C@@]2(C)C=CC(=O)C=C12,inactive
10,CC(Cc1ccccc1)NCCn1cnc2c1c(=O)n(C)c(=O)n2C (stereo not drawn),inactive
11,COc1ccc2c(C(=O)c3ccc(Cl)cc3)c(C)n(CC(=O)O)c2c1,inactive
12,CCC1(CC)C(=O)C=CNC1=O,inactive
13,CC1N=C(N)OC1c1ccccc1 (stereo not drawn),inactive
14,O=C/C=C/c1ccco1,inactive
15,O=C(Cl)/C=C/C(=O)Cl,inactive
16,C[C@H](N)C(=O)c1ccccc1,inactive

# Molecular target: Estrogen receptor (Homo sapiens) (UniProt P03372)
# Assay: qHTS assay to identify small molecule agonists of the estrogen receptor alpha (ER-alpha) signaling pathway in the presence of an antagonist (AID 1259383; calls by dose curve; also: nearly all actives have a fitted effect of over 15% in size; also: potency is read from the fitted curve at half-maximal effect)
# Settings: VM7Luc4E2 cells, ERE-luciferase, +ICI-182,780, 22 h; series mostly up to 92.4 µM
# Summary of the method: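 VM7Luc4E2 cells express endogenous full-length ER-alpha with an ERE-luciferase reporter and were hormone-deprived for 5 days. Compounds at 15 concentrations were added with 10.0nM ICI-182,780 for 22hr at 37C. Luminescence was read with ONE-Glo.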
# Sequence of Estrogen receptor (Homo sapiens) (P03372 whole entry, looked up): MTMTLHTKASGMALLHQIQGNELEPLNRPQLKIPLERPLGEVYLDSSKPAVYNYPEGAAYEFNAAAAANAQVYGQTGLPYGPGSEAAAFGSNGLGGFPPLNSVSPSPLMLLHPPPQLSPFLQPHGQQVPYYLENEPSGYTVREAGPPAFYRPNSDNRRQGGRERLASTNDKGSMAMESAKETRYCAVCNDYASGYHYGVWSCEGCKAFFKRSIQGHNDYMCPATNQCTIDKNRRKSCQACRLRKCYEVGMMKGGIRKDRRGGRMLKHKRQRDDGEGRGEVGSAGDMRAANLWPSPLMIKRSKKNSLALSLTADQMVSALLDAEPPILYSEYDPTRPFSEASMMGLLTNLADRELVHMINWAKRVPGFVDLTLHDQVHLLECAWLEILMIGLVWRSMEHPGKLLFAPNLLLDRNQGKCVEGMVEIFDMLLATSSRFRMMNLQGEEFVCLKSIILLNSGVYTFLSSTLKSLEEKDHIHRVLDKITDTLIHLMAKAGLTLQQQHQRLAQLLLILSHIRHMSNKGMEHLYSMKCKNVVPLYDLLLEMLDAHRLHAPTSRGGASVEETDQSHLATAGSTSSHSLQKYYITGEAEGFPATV
row,SMILES,Potency
1,COC(=O)c1ccccc1CS(=O)(=O)NC(=O)Nc1nc(OC)cc(OC)n1,inactive
2,CN(C)CCN(C)C,inactive
3,COc1cc(CC(C)N)cc(OC)c1OC (stereo not drawn),inactive
4,ClC(Cl)(Cl)Cl,inactive
5,COC(=O)c1ccc(CBr)cc1,12.3 µM (active)
6,COc1cc(CCN)cc(OC)c1OC,inactive
7,O=C(Cl)CCl,inactive
8,CCOP(=S)(OCC)Oc1ccc(Cl)cc1Cl,inactive
9,NC1(c2ccccc2)CCCCC1,inactive
10,COc1ccc(CN2CCNCC2)c(OC)c1OC,inactive
11,CC(C)(C)C(=O)Cl,inactive
12,Cc1ccc(S(=O)(=O)N[C@@H](CCCCN)C(=O)CCl)cc1,inactive
13,C=C(Cl)CCl,inactive
14,Oc1ccc(Cc2ccc(O)cc2)cc1,30.9 µM (active)
15,CC#Cc1cc(C)nc(Nc2ccccc2)n1,inactive
16,CCOC(=O)Nc1cccc(OC(=O)Nc2ccccc2)c1,12.2 µM (active)
17,C=C1C[C@@H]2[C@H](CC[C@]3(C)C(=O)CC[C@@H]23)[C@@]2(C)C=CC(=O)C=C12,inactive
18,CC(Cc1ccccc1)NCCn1cnc2c1c(=O)n(C)c(=O)n2C (stereo not drawn),inactive
19,CCC1(CC)C(=O)C=CNC1=O,inactive
20,CC[C@H](O)C(C[C@H](C)N(C)C)(c1ccccc1)c1ccccc1,inactive
21,CC1N=C(N)OC1c1ccccc1 (stereo not drawn),inactive
22,O=C/C=C/c1ccco1,inactive
23,O=C(Cl)/C=C/C(=O)Cl,inactive
24,C[C@H](N)C(=O)c1ccccc1,inactive
